Consider 17 compounds from ChEMBL document CHEMBL1961873, “Compounds: GSK PKIS; Assays: Nanosyn kinase panel” (2012).

Each structure is given as a SMILES string.

For assay [1], the system named is Tyrosine-protein kinase ABL1 (Homo sapiens), P00519 [E255K]. The following applies: at 0.1 µM.
Assay [2] has the same test system. The following applies: at 1 µM.
Assay [3] relates to Tyrosine-protein kinase ABL1 (Homo sapiens), P00519 [H396P]. The note with it: at 0.1 µM.
The test system is the same in assay [4]. The note with it: at 1 µM.
Assay [5] relates to Tyrosine-protein kinase ABL1 (Homo sapiens), P00519 [M351T]. The note with it: at 0.1 µM.
Assay [6] has the same test system. The following applies: at 1 µM.
The test system of assay [7] is Tyrosine-protein kinase ABL1 (Homo sapiens), P00519 [Q252H]. The following applies: at 0.1 µM.
Assay [8] has the same test system. The following applies: at 1 µM.
In assay [9] the test system is Tyrosine-protein kinase ABL1 (Homo sapiens), P00519 [T315I]. The note with it: at 0.1 µM.
Assay [10] has as its target Serine/threonine-protein kinase PAK 6 (Homo sapiens) (UniProt Q9NQU5). The note with it: at 1 µM.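 Note: values are mean percent inhibition of PAK6 kinase.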

Chain of Serine/threonine-protein kinase PAK 6 (Homo sapiens) (Q9NQU5 whole entry, looked up): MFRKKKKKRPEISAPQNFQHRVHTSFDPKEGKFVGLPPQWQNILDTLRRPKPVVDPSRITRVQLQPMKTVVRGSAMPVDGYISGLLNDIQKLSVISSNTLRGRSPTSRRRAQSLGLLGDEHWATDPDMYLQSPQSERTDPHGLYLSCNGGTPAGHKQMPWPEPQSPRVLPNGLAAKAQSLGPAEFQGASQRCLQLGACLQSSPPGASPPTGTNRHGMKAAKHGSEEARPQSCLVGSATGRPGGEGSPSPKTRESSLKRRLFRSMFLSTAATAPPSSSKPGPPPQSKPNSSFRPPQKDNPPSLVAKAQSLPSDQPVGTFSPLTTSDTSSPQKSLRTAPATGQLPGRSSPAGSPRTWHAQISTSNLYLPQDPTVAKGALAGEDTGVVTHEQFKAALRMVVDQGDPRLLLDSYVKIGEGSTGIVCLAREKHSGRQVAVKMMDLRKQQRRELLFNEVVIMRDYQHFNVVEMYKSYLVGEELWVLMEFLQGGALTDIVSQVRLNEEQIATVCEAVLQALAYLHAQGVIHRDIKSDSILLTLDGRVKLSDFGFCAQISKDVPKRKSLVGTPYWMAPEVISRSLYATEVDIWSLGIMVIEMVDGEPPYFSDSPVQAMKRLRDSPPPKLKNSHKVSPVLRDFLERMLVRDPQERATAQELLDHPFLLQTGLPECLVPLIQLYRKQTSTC

Take `Cc1nnc(-c2ccc(C)c(-c3ccc(C(=O)NCc4ccc(Cl)cc4)cc3)c2)o1`: the inhibition (in general, the drop in the measured response relative to a control, in per cent) in [1] is 2.64%; in [2], 6.05%; in assay [3], 3.3%; in assay [4], 11.6%; in [5], -1.14%; in assay [6] it was 1.63%. In addition, the figures for the inhibition in assay [7], in assay [8] and in assay [9] were 2.54%, 4.45% and 2.23%, respectively.
In the case of `COc1ccc2ncn(-c3cc(O[C@H](C)c4ccccc4Cl)c(C(N)=O)s3)c2c1`, the inhibition stood at 1.83% in assay [10]; 1.19% in [1]; 2.26% in [2]; 3.99% in assay [3]; 9.15% in assay [4]; 0.34% in assay [5]. Besides, the inhibition in assay [6] was 5.61%; in assay [7], 2.81%; in assay [8] it was 4.72%; in [9], 0.33%.
As for `CS(=O)(=O)CCNCc1ccc(-c2ccc3ncnc(Nc4ccc(OCc5ccccc5)c(Br)c4)c3c2)o1`, the inhibition in assay [10] was -7.5%; in [1] it was 1.35%; in assay [2] it was 2.28%; in assay [3] it was 4.48%; in [4], 4.61%; in assay [5], 0.99%. The inhibition in assay [6] amounted to 2.04%; in [7] it was 3.94%; in assay [8], 4.09%; in assay [9] it was 1.53%.
Consider `Cc1ccc(NC(=O)c2ccoc2)cc1-c1ccc(C(=O)NCC2CC2)cc1`, for which the inhibition in assay [10] is -2.77%; in assay [1], 1.13%; in [2] it was -0.37%; in assay [3] it was 3.08%; in assay [4], 2.07%; in assay [5], 0.71%. For the same compound, the inhibition is 1.82% in [6], 2.29% in assay [7], 0.64% in assay [8] and 2.05% in assay [9].
For `CN1CCN(CCCNc2nc3ccc(Oc4ccc(NC(=O)Nc5cc(C(F)(F)F)ccc5F)cc4)cc3[nH]2)CC1`, the inhibition in assay [10] is -3.76%; in assay [1] it was 0.07%; in assay [2], 4.6%; in [3], 0.89%; in [4], 15%; in assay [5], 14.3%. Also, the inhibition in assay [6] was 45.5%; in [7], 12.8%; in assay [8], 48.1%; in assay [9], 16.6%.
With `CCC(=O)Nc1ccc(C)c(-c2ccc(C(=O)NCC3CC3)cc2)c1`, the inhibition in assay [10] is -9.47%; in assay [1], 2.13%; in [2], 2.73%; in [3] it was 3.96%; in assay [4], 4.29%; in assay [5], 2.37%. The inhibition in assay [6] was found to be 1.29%; in [7], 3.29%; in [8], 4.63%; in assay [9] it was 2.76%.
Consider `CCS(=O)(=O)c1ccc(OC)c(Nc2ncc(-c3ccccc3Cl)o2)c1`, for which the inhibition in assay [10] was determined as 0.05%; in [1], 2.3%; in [2] it was 16.3%; in [3] it was 5.27%; in [4], 23.2%; in assay [5] it was 5.47%. Moreover, the inhibition in assay [6] amounted to 22%; in assay [7], 5.67%; in [8], 26.3%; in [9], 3.23%.
With `CN(c1ccc(NC(=O)Nc2c(Cl)cccc2Cl)cc1)c1ccnc(Nc2cccc(CS(C)(=O)=O)c2)n1`, the inhibition in assay [10] worked out at 0.99%; in [1], 8.03%; in assay [2] it was 35.9%; in [3], 30%; in assay [4] it was 69.3%; in assay [5], 46.9%. Moreover, the inhibition was found to be 81.9% in assay [6], 39.3% in assay [7], 72.3% in assay [8] and 41.6% in assay [9].
Turning to `O=C(NCC1CC1)c1ccc(-c2cccc(C(=O)NC3CC3)c2)cc1`, the inhibition in assay [10] amounted to 8.38%; in assay [1], 2.4%; in assay [2], 3.09%; in assay [3] it was 3.44%; in [4], 3.43%; in assay [5], 2.14%. Also, the inhibition in assay [6] came out at 4.08%; in [7] it was 2.78%; in assay [8], 4.27%; in [9], 2.52%.
Regarding `NC(=O)Cc1ccccc1Oc1nccc(-c2c(-c3ccc(F)cc3)ncn2C2CCNCC2)n1`, the inhibition in assay [10] is -1.76%; in [1], 0.8%; in [2], 2.45%; in assay [3], 0.08%; in assay [4] it was -2.39%; in assay [5], -1.54%. The inhibition in assay [6] was -1.6%; in assay [7], 2.24%; in assay [8], 1.77%; in assay [9], 1.47%.
As for `NC(=O)c1cc(-c2ccncc2)cc(-c2ccccc2)c1N`, the inhibition was -5.82% in [10]; 4.33% in [1]; 30.6% in [2]; 9.63% in assay [3]; 39.4% in assay [4]; 5.03% in assay [5]. In addition, the inhibition in assay [6] was found to be 36.6%; in [7], 9.54%; in [8], 38.8%; in [9] it was 4.26%.
Regarding `O=C1Nc2ccc(I)cc2C1=Cc1cc(Br)c(O)c(Br)c1`, the inhibition in assay [1] amounted to 1.89%; in [2], 6.01%; in assay [3], 4.06%; in [4], 6.63%; in assay [5] it was 1%; in assay [6], 4.74%. The inhibition worked out at 3.44% in [7], 7.29% in assay [8] and 2.84% in assay [9].
Take `Fc1ccc(-c2ncn(C3CCNCC3)c2-c2ccnc(Oc3ccc4c(c3)OCO4)n2)cc1`: the inhibition in [10] was -5.42%; in [1] it was 2.98%; in [2], 4.48%; in assay [3], 5.49%; in assay [4], 7.54%; in assay [5], 1.29%. Besides, the inhibition in [6] was 3.88%; in [7] it was 4.09%; in [8], 6.75%; in assay [9], 3.51%.
As for `CCN(CC)Cc1ccc(Nc2nccc(-c3cnn4ncccc34)n2)cc1`, the inhibition was -2.98% in [10]; 2.66% in [1]; 22.6% in assay [2]; 8.9% in [3]; 37.5% in [4]; 4.62% in [5]. For the same compound, the inhibition stood at 37.4% in [6], 8.65% in assay [7], 43.2% in [8] and 7.91% in assay [9].
In the case of `Fc1ccc(-c2ncn(C3CCNCC3)c2-c2ccnc(Oc3ccc(F)c(F)c3)n2)cc1`, the inhibition in [10] is -4.15%; in assay [1], 1.96%; in assay [2] it was 1.25%; in [3], 4%; in assay [4] it was 3.19%; in assay [5], -0.04%. In addition, the inhibition in assay [6] is -0.02%; in [7] it was 2.26%; in assay [8] it was 2.39%; in assay [9], 0.22%.
For the compound `C#Cc1cccc(Nc2ncnc3ccc(OCCCCNCCS(C)(=O)=O)cc23)c1`, the inhibition was -2.58% in assay [10]; 4.64% in assay [1]; 19.7% in assay [2]; 7.05% in [3]; 23% in assay [4]; 4.14% in assay [5]. Moreover, the inhibition was 19.2% in [6], 6.79% in assay [7], 22.7% in [8] and 3.9% in assay [9].
Regarding `N#Cc1ccc(Oc2nccc(-c3c(-c4ccc(F)cc4)ncn3C3CCNCC3)n2)cc1`, the inhibition in [10] is -7.23%; in assay [1], 2.37%; in [2] it was 3.79%; in [3], 3.91%; in assay [4], 5.59%; in assay [5], 2.13%. Further, the inhibition in [6] is 4.25%; in assay [7], 4%; in assay [8] it was 6.46%; in assay [9], 3.62%.
